Screening data as filed in PubChem.
IL-1B inflam inh – qHTS for Inhibitors of Inflammasome Signaling: IL-1-beta AlphaLISA Primary Screen; THP-1 LPS/ATP IL-1B secretion, AlphaLISA, 16 h; stronger effect = lower value; activity change, % at 57.5 µM; actives 4.7% (n = 360,000); in the data active = activity change below about -50%; inconclusive = mostly about -30% to -49%; note: % is set by controls: 0 for no effect and ±100 for the full control effect
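Secreted IL-1B measured by AlphaLISA bead assay after 16 h compound exposure of THP-1 cells; compounds (final up to 57.5 uM) added 1 h before LPS (250 ng/mL) and ATP (1.25 mM) stimulation; lower signal means less secretion.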
TDP1 cell CPT – qHTS for Inhibitors of human tyrosyl-DNA phosphodiesterase 1 (TDP1): qHTS in cells in presence of CPT; chicken DT40 Tdp1-/-;hTDP1 cells + 20 nM CPT, ATP luminescence, 48 h; actives 12% (n = 420,000); Potency, µM (highest dose often 46.2 µM), without a hit: at the highest dose activity change, negative = growth inhibition, hits mostly inhibitors; note: potency is the fitted concentration of half-maximal effect; % is set by controls: 0 for no effect and ±100 for the full control effect; nearly all actives have a fitted effect of over 55% in size
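Cell growth measured by CellTiter-Glo luminescence after a minimum 48 h, 37 C compound exposure with 20 nM CPT in Tdp1-knockout DT40 cells stably expressing hTDP1, seeded 400/well; qHTS titration format.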
S-ASM inh – Inhibitors of Secretory Acid Sphingomyelinase (S-ASM): qHTS; placental ASM, HMU-PC fluorogenic substrate, 60 min; Sphingomyelin phosphodiesterase (Homo sapiens), P17405; AID 504937, 2011; actives 0.006% (n = 340,000); Potency, µM (top dose mostly 57.5 µM), for inactives: top-dose activity change, negative = inhibition, actives largely listed as inhibitors; note: potency is the fitted concentration of half-maximal effect
Target sequence (P17405 47-631 limits assumed): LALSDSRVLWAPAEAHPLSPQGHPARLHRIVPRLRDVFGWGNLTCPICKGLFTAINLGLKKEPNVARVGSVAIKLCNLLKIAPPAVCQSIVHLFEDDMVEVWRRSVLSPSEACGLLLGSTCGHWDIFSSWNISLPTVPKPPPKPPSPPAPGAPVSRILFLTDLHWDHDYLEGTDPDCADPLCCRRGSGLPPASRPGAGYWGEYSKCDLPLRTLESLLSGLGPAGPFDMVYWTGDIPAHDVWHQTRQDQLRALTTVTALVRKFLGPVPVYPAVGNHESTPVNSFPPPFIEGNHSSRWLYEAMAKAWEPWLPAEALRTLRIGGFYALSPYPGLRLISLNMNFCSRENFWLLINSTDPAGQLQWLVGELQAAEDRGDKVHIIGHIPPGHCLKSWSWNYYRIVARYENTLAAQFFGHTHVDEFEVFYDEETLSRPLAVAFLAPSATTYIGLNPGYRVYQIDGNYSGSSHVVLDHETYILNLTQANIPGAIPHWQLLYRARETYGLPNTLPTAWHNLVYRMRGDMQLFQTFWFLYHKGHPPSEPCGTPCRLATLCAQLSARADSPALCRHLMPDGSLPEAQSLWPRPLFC
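Fluorescence read-out (Ex 386 nm, Em 447 nm) after stopping the reaction at pH 10. Enzyme: ASM from human placenta; substrate HMU-PC0, 9 uM final; 60 min, 37 °C. Compound preincubation 10 min, ambient temperature.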
TGFb SMAD3 inh – qHTS for Inhibitors of TGF-b; HepG2 CAGA-GFP TGF-b/SMAD3 reporter, GFP fluorescence, 18 h; TGF-beta stimulated, 500 pg/mL final; Potency, µM (top dose mostly 46.1 µM), for the others: at the top dose activity, negative = inhibition, most hits filed as inhibitors; actives 1.2% (n = 410,000); note: potency is the fitted concentration of half-maximal effect; % is set by controls: 0 for no effect and ±100 for the full control effect; nearly all actives have a fitted effect of over 65% in size
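HEPG2 CAGA-GFP, 1000 cells/well; 2 h settle, 37 C; cpd via pin tool; TGF-b 500 pg/mL final; 18 h, 37 C; GFP imaging ex488/em500-530; %Activity normalised to -TGF-b and +DMSO controls; CRC fit, curve class.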
DT40 TDP1 no CPT – qHTS for Inhibitors of human tyrosyl-DNA phosphodiesterase 1 (TDP1): qHTS in cells in absence of CPT; DT40 Tdp1-/- hTDP1 cells, no CPT, ATP luminescence, 48 h; Potency, µM (series often up to 46.2 µM), inactives show top-dose activity change, negative = growth inhibition, actives largely listed as inhibitors; actives 15% (n = 420,000); AID 686978, 2013; note: potency is the fitted concentration of half-maximal effect; % is set by controls: 0 for no effect and ±100 for the full control effect; nearly all actives have a fitted effect of over 55% in size
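Compound effects on proliferation are scored in DT40 Tdp1-/-;hTDP1 cells in the absence of CPT. ATP levels (CellTiter-Glo luminescence) are recorded after a ≥48 hr, 37 °C incubation.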
HepG2 tox – qHTS for Inhibitors of TGF-b: Cytotox Counterscreen; HepG2 CAGA-GFP viability, ATP luminescence, 18 h; Potency, µM (series often up to 46.1 µM), inactives show at the highest dose activity change, negative = cytotoxicity, hits mostly cytotoxic; actives 0.76% (n = 410,000); AID 588856, 2011; note: potency is the fitted concentration of half-maximal effect
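CellTiter-Glo luminescence gave cytotoxicity after 18 hours at 37 degrees C. The cells were HepG2 CAGA-GFP in 1% FBS DMEM, stimulated with 500 pg/mL TGF-beta after compound addition. %Activity was normalised to no-cell wells (complete cell-killing) and DMSO (no toxicity), and curves were fitted and classified.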
Numbers without * were called inactive. Only some compounds are listed: those with a hit (about 19% of all), similar ones and a draw of the others. Unless noted, calls come from the whole dose curve; as a rule, active = well fitted curve in the direction sought with a large enough effect; inconclusive = small, poorly fitted or top-dose-only effect, or another doubt; inactive = no such curve, though single readings can be large; an effect the other way counts as inactive or inconclusive.

For CSc1ccc(CCNC(=O)CN2C(=O)c3cccnc3Oc3ccc(C)cc32)cc1 the results were IL-1B inflam inh -17.9, TDP1 cell CPT inconclusive, S-ASM inh -0.8%, TGFb SMAD3 inh -8.2%, DT40 TDP1 no CPT 29.1µM* and HepG2 tox -13.7%.
`Cc1ccc(NC(=O)C2CCN(C(=O)c3cnn(-c4ccccc4)c3-n3cccc3)CC2)cc1` gave TDP1 cell CPT inconclusive, TGFb SMAD3 inh 11.2µM*, DT40 TDP1 no CPT 13µM* and HepG2 tox -7.8%.
COc1cc2c(NC3CCN(C)CC3)nc(N3CCCN(C)CC3)nc2cc1OCCCCCN was read as TDP1 cell CPT inconclusive, TGFb SMAD3 inh inconclusive, DT40 TDP1 no CPT -16.5% and HepG2 tox -23.1%.
`CN(C)c1ccc(NC(=O)c2cccc(C(=O)Nc3ccc(N(C)C)cc3)n2)cc1` gave IL-1B inflam inh -55.9*, TDP1 cell CPT 9.2µM*, S-ASM inh -19.6%, TGFb SMAD3 inh -2.7%, DT40 TDP1 no CPT 6.51µM* and HepG2 tox -50.1%.
O=c1c2ccccc2nc2c3ccccc3c(NCc3ccco3)nn12 was read as IL-1B inflam inh 18.0, TDP1 cell CPT inconclusive, S-ASM inh 360.8%, TGFb SMAD3 inh 4.4%, DT40 TDP1 no CPT 20.6µM* and HepG2 tox -9.0%.
For Cc1oc(-c2ccc(-c3ccccc3)cc2)nc1CN(CCO)C(C)C the results were IL-1B inflam inh -82.2*, TDP1 cell CPT 14.7%, S-ASM inh -0.5%, TGFb SMAD3 inh -14.9%, DT40 TDP1 no CPT inconclusive and HepG2 tox -22.9%.
For Cc1c(OCC(=O)C(C)(C)C)ccc2c3c(c(=O)oc12)CCCC3 the results were IL-1B inflam inh -1.9, TDP1 cell CPT inconclusive, S-ASM inh 6.0%, TGFb SMAD3 inh -2.6%, DT40 TDP1 no CPT 16.4µM* and HepG2 tox 6.6%.
For CCOC(=O)C1(C)CCN1C(=O)c1ccc(OC)c(C(F)(F)F)c1 (configuration not stated) the results were IL-1B inflam inh 21.9, TDP1 cell CPT inconclusive, TGFb SMAD3 inh -9.8%, DT40 TDP1 no CPT inconclusive and HepG2 tox 6.4%.
Screening O=C(CSc1cccc[n+]1[O-])c1cc(Cl)ccc1Cl returned IL-1B inflam inh 20.9, TDP1 cell CPT 0.0103µM*, S-ASM inh -1.9%, TGFb SMAD3 inh -6.6%, DT40 TDP1 no CPT 0.291µM* and HepG2 tox -3.3%.
For COc1ccccc1CNC(=O)N1CCN(c2ccccc2Cl)CC1 the results were IL-1B inflam inh -15.4, TDP1 cell CPT -29.6%, S-ASM inh 1.6%, TGFb SMAD3 inh 5.1%, DT40 TDP1 no CPT inconclusive and HepG2 tox 11.1%.
Screening CCOc1ccc(CCNC(=O)CSC(=S)N2CCCC2)cc1OCC returned IL-1B inflam inh -11.0, TDP1 cell CPT 20.6µM*, S-ASM inh 2.4%, TGFb SMAD3 inh 7.3%, DT40 TDP1 no CPT inconclusive and HepG2 tox -42.2%.
`CN1C(C(=O)Nc2ccc(OC(F)(F)F)cc2)=CC(c2cccs2)=NS1(=O)=O` gave IL-1B inflam inh -4.0, TDP1 cell CPT inconclusive, S-ASM inh -4.1%, TGFb SMAD3 inh inconclusive, DT40 TDP1 no CPT 3.66µM* and HepG2 tox 10.0%.
COc1ccc(S(=O)(=O)N(Cc2nc(-c3ccccc3)no2)C2CCCCC2)cc1 was read as TDP1 cell CPT 16.4µM*, TGFb SMAD3 inh -13.4%, DT40 TDP1 no CPT 9.2µM* and HepG2 tox -19.9%.
